Results taken from PubChem BioAssay AID1159580 (chemical genetic matrix, 2015).
In all, about 5,500 compounds went through this assay and about 2,000 (36%) were called active. Inconclusive results (about 18%) are left out. Cut-off read from the data, not from the text of the source: active = normalized growth mostly below about 0.91 (no sharp cut-off); inconclusive = no clear call, values can overlap the other calls; inactive = mostly above about 0.92. The list shows a part of the results.

Test: chemical genetic growth profiling, strain panel (AID 1159580);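 note: tested at 20 µM; growth read once vehicle control cultures reached saturation at 30 °C; 1 = growth at the plate median or of vehicle wells; lower values mean less growth of the strain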
Conditions: growth OD

Measured: normalized growth

COC(=O)[C@@]1(C)CCC[C@]2(C)c3ccc(O)c(C(C)C)c3CCC12 (stereo partly specified)
inactive: S. cerevisiae deletion strains, locus YKL068W, active compounds read low 0.979 | S. cerevisiae deletion strains, locus YKR026C, strain gcn3, active compounds read low 0.978 | S. cerevisiae deletion strains, locus YKR091W, strain srl3, active compounds read low 0.976 | S. cerevisiae deletion strains, locus YLL001W, strain dnm1, active compounds read low 0.937 | S. cerevisiae deletion strains, locus YLL041C, strain sdh2, active compounds read low 0.965 | S. cerevisiae deletion strains, locus YLR102C, strain apc9, active compounds read low 0.95 | S. cerevisiae deletion strains, locus YLR357W, strain rsc2, active compounds read low 1 | S. cerevisiae deletion strains, locus YLR370C, strain arc18, active compounds read low 1.01 | S. cerevisiae deletion strains, locus YLR384C, strain iki3, active compounds read low 0.998 | S. cerevisiae deletion strains, locus YMR058W, strain fet3, active compounds read low 0.919 | S. cerevisiae deletion strains, locus YMR078C, strain ctf18, active compounds read low 0.96 | S. cerevisiae deletion strains, locus YMR125W, strain sto1, active compounds read low 0.959 | S. cerevisiae deletion strains, locus YMR129W, active compounds read low 0.96 | S. cerevisiae deletion strains, locus YMR231W, strain pep5, active compounds read low 0.996 | S. cerevisiae deletion strains, locus YNL067W, strain RPL9B, active compounds read low 0.903 | S. cerevisiae deletion strains, locus YNL248C, strain rpa49, active compounds read low 0.916 | S. cerevisiae deletion strains, locus YNL250W, strain rad50, active compounds read low 0.934 | S. cerevisiae deletion strains, locus YNL271C, strain bni1, active compounds read low 0.971 | S. cerevisiae deletion strains, locus YNL322C, strain KRE1 (second series), active compounds read low 0.985 | S. cerevisiae deletion strains, locus YNR049C, strain mso1, active compounds read low 0.964 | S. cerevisiae deletion strains, locus YOL012C, strain htz1 0.967 | S. cerevisiae deletion strains, locus YOR136W, strain idh2, active compounds read low 0.929 | S. cerevisiae deletion strains, locus YOR316C, strain cot1, active compounds read low 0.984 | S. cerevisiae deletion strains, locus YPL078C, strain atp4, active compounds read low 0.924 | S. cerevisiae deletion strains, locus YPR141C, strain kar3, active compounds read low 0.987
active: S. cerevisiae deletion strains, locus YJR066W, strain TOR1, active compounds read low 0.689 | S. cerevisiae deletion strains, locus YKL009W, strain mrt4, active compounds read low 0.859 | S. cerevisiae deletion strains, locus YKL085W, strain MDH1 (second series), active compounds read low 0.522 | S. cerevisiae deletion strains, locus YKL085W, strain MDH1, active compounds read low 0.522 | S. cerevisiae deletion strains, locus YKL160W, strain elf1, active compounds read low 0.881 | S. cerevisiae deletion strains, locus YKR001C, strain vps1, active compounds read low 0.231 | S. cerevisiae deletion strains, locus YLL026W, active compounds read low 0.843 | S. cerevisiae deletion strains, locus YLR027C, strain aat2, active compounds read low 0.354 | S. cerevisiae deletion strains, locus YLR039C, strain RIC1, active compounds read low 0.245 | S. cerevisiae deletion strains, locus YLR058C, strain SHM2, active compounds read low 0.661 | S. cerevisiae deletion strains, locus YLR113W, strain HOG1, active compounds read low 0.284 | S. cerevisiae deletion strains, locus YLR221C, strain rsa3, active compounds read low 0.619 | S. cerevisiae deletion strains, locus YLR258W, strain gsy2, active compounds read low 0.786 | S. cerevisiae deletion strains, locus YLR262C, strain YPT6 (second series), active compounds read low 0.208 | S. cerevisiae deletion strains, locus YLR268W, strain sec22, active compounds read low 0.85 | S. cerevisiae deletion strains, locus YLR320W, strain mms22, active compounds read low 0.695 | S. cerevisiae deletion strains, locus YLR330W, strain CHS5, active compounds read low 0.662 | S. cerevisiae deletion strains, locus YLR342W, strain FKS1 (second series), active compounds read low 0.42 | S. cerevisiae deletion strains, locus YLR342W, strain FKS1, active compounds read low 0.596 | S. cerevisiae deletion strains, locus YLR371W, strain rom2, active compounds read low 0.444 | S. cerevisiae deletion strains, locus YLR418C, strain cdc73, active compounds read low 0.297 | S. cerevisiae deletion strains, locus YML016C, strain PPZ1, active compounds read low 0.889 | S. cerevisiae deletion strains, locus YML032C, strain rad52, active compounds read low 0.732 | S. cerevisiae deletion strains, locus YML120C, strain ndi1, active compounds read low 0.222 | S. cerevisiae deletion strains, locus YML124C, strain tub3, active compounds read low 0.922 | S. cerevisiae deletion strains, locus YMR205C, strain PFK2, active compounds read low 0.649 | S. cerevisiae deletion strains, locus YMR223W, strain ubp8, active compounds read low 0.828 | S. cerevisiae deletion strains, locus YMR263W, strain SAP30, active compounds read low 0.657 | S. cerevisiae deletion strains, locus YMR307W, strain GAS1, active compounds read low 0.509 | S. cerevisiae deletion strains, locus YNL071W, strain lat1, active compounds read low 0.684 | S. cerevisiae deletion strains, locus YNL153C, strain GIM3, active compounds read low 0.788 | S. cerevisiae deletion strains, locus YNL183C, strain NPR1, active compounds read low 0.715 | S. cerevisiae deletion strains, locus YNL209W, strain ssb2, active compounds read low 0.856 | S. cerevisiae deletion strains, locus YNL233W, strain BNI4, active compounds read low 0.563 | S. cerevisiae deletion strains, locus YNL298W, strain CLA4, active compounds read low 0.883 | S. cerevisiae deletion strains, locus YNL307C, strain MCK1, active compounds read low 0.502 | S. cerevisiae deletion strains, locus YNR052C, strain pop2, active compounds read low 0.629 | S. cerevisiae deletion strains, locus YOL147C, strain pex11, active compounds read low 0.681 | S. cerevisiae deletion strains, locus YOR001W, strain rrp6, active compounds read low 0.636 | S. cerevisiae deletion strains, locus YOR061W, strain CKA2, active compounds read low 0.859 | S. cerevisiae deletion strains, locus YOR069W, strain VPS5, active compounds read low 0.854 | S. cerevisiae deletion strains, locus YOR070C, strain gyp1, active compounds read low 0.693 | S. cerevisiae deletion strains, locus YOR080W, strain dia2, active compounds read low 0.715 | S. cerevisiae deletion strains, locus YOR083W, strain WHI5, active compounds read low 0.835 | S. cerevisiae deletion strains, locus YOR106W, strain vam3, active compounds read low 0.373 | S. cerevisiae deletion strains, locus YOR144C, strain elg1, active compounds read low 0.711 | S. cerevisiae deletion strains, locus YOR184W, strain ser1, active compounds read low 0.355 | S. cerevisiae deletion strains, locus YOR231W, strain MKK1, active compounds read low 0.575 | S. cerevisiae deletion strains, locus YOR265W, strain rbl2, active compounds read low 0.741 | S. cerevisiae deletion strains, locus YOR270C, strain vph1, active compounds read low 0.612 | S. cerevisiae deletion strains, locus YOR290C, strain snf2, active compounds read low 0.776 | S. cerevisiae deletion strains, locus YPL051W, strain arl3, active compounds read low 0.539 | S. cerevisiae deletion strains, locus YPL055C, strain LGE1, active compounds read low 0.403 | S. cerevisiae deletion strains, locus YPL106C, strain sse1, active compounds read low 0.505 | S. cerevisiae deletion strains, locus YPL240C, strain hsp82, active compounds read low 0.697 | S. cerevisiae deletion strains, locus YPL256C, strain CLN2, active compounds read low 0.682 | S. cerevisiae deletion strains, locus YPR119W, strain clb2, active compounds read low 0.799 | S. cerevisiae deletion strains, locus YPR163C, strain tif3, active compounds read low 0.817 | S. cerevisiae deletion strains, locus YPR167C, strain met16, active compounds read low 0.773 | S. cerevisiae deletion strains, strain wtn01, active compounds read low 0.812 | S. cerevisiae strains, strain wild type, active compounds read low 0.458
